Where “and” joins values, the source holds several entries; their conditions need not be identical. Identical values can stand only once. About 40 (0.2%) of roughly 16,000 compounds were called active. About 1% were inconclusive and are not listed. Many of the other results were omitted from the sample, so actives are more common in it than they were. More than one record can exist for a structure, and the calls need not agree. Values without a mark were called inactive. The call rests on the fitted dose curve; in most records, active means well fitted activation curve with a large enough effect; inconclusive means small, poorly fitted or top-dose-only effect, or another doubt; inactive means no such curve, though single readings can be large or run the other way.
Target: Rap guanine nucleotide exchange factor 4 (Homo sapiens) (UniProt Q8WZA2)
Sequence (Q8WZA2 whole entry, looked up): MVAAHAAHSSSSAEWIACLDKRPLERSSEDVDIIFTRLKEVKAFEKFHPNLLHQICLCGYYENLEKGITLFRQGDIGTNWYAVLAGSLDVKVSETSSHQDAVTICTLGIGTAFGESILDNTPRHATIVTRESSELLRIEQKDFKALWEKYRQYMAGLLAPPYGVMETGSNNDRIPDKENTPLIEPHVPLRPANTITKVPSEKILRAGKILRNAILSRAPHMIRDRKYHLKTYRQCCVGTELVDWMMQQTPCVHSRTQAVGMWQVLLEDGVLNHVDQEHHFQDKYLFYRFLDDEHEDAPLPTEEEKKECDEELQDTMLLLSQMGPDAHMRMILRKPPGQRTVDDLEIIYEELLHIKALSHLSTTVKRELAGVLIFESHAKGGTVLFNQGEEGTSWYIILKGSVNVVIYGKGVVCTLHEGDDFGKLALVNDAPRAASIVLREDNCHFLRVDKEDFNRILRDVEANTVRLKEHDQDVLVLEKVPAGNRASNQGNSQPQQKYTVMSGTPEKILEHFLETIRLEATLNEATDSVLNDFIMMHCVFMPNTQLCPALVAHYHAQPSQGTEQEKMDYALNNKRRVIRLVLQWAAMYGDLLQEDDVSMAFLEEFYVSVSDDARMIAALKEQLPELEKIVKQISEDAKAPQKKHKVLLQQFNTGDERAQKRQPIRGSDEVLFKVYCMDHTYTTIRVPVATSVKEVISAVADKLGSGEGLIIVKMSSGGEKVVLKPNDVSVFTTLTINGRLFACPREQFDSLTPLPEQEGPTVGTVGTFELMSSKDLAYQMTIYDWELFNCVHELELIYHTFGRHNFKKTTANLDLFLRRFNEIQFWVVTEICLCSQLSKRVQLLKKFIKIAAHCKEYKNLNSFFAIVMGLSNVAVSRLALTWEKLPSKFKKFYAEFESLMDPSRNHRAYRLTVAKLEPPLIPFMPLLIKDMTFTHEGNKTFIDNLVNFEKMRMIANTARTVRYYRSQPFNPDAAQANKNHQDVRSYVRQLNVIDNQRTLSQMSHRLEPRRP
Assay: Validation qHTS for agonist of cAMP-regulated guanine nucleotide exchange factor 4 (EPAC2);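 on activation: exchange makes BODIPY-GDP fluorescence drop when released from Rap1B; series mostly up to about 150 µM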
Settings: EPAC2 Rap1B BODIPY-GDP exchange, fluorescence; activation: active compounds read high
Method in brief: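 Fluorescent exchange assay: 100 nM EPAC2 with 250 nM RAP1B-BODIPY-GDP and 50 uM GDP; compound added, 5 min at room temperature, then read (ex 480/em 540 nm) every 5 min for 30 min. Normalized to 6.5 mM cAMP agonist control.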
On the % scale 0 is the no-effect control and ±100 the full control effect; potency means the concentration at half of the fitted maximal effect.

Point of comparison: `COc1ccccc1C1CN(CCNC(=O)c2ccc3c(c2)OCCO3)Cc2ccccc2O1` (configuration not stated), activation 10.6%. Against it:
- Cc1c(C(=O)NCCCc2ccncc2)cnn1-c1nccc(-c2ccccc2F)n1 — lower, -21.1%
- COc1cccc(-c2nc(N3CCN(C)CC3)c3ccccc3n2)c1 — lower, -6.1%
- COc1cccc(CNC(=O)c2c(OC)cc(=O)n3c2CCN(C(=O)c2cc(C)ccc2C)CC3)c1 — lower, -2.82%
- O=c1c(-c2ccc(Cl)cc2)nc2cnc(N3CCOCC3)nc2n1Cc1ccc(F)cc1 — lower, -11.5%
- COc1cc(CN2CCOc3ccc(C(O)c4cccnc4)cc3C2)cc(OC)c1 (configuration not stated) — lower, -13.6%
- COc1cc(N)c(N)cc1OC — lower, -7.59%
- Cc1cnc(CNc2cc(-c3ccc(N(C)C)cc3)ncn2)cn1 — lower, -19.7%
- COc1ccccc1CN1[C@@H](CC(=O)O)c2ccccc2S1(=O)=O — lower, -19.4%
- COC(=O)C1CCN(Cc2ccc3c(c2)CN(C(=O)c2ccc(-n4cnnn4)cc2)CCO3)CC1 — lower, -3.06%
- COc1cc(/C(C)=C/c2ccccc2)c2c(c1)oc1ccccc12 — lower, -19%
- CCCCCCC[n+]1ccc(/C=C/c2c(C)[nH]c3ccccc23)c2ccccc21 — lower, -18.3%
- CCCCCCCCCCCCCCCC[n+]1ccc(/C=C/c2c(C)[nH]c3ccccc23)cc1 — lower, -30%
- Cc1cnc(-n2ncc(C(=O)NCc3ccccn3)c2C2CC2)nc1-c1cccs1 — lower, -5.87%
- c1ccc2nc3ccccc3cc2c1 — lower, -8.02%
- Nc1ccc2nc[nH]c2c1 — lower, -7.36%
- COc1ccc2c(c1)-c1nc(-n3ncc(C(=O)NCC4CCCN(C)C4)c3C3CC3)ncc1CC2 (configuration not stated) — lower, 1.91%
- CC(=O)N[C@@H]1C(O[C@H]2O[C@H](C(=O)O)C(O)[C@H](O)[C@H]2O)[C@H](O)[C@@H](CO)O[C@H]1O[C@@H]1C(C(=O)O)O[C@@H](O[C@H]2[C@H](O)[C@@H](CO)OC(O)[C@@H]2NC(C)=O)[C@H](O)[C@H]1O (some centres not stated) — lower, -11.1%
- CCn1c(C)nc2cc(NS(=O)(=O)c3ccccc3)cc(C(=O)N3C[C@@H](C)O[C@@H](C)C3)c21 — lower, -0.794%
- OC(C1=C/C(=C\c2ccncc2)c2ccccc21)c1ccncc1 (configuration not stated) — lower, -21.2%
- COc1ccc(C(=O)N2CCC3(CC2)c2ccccc2[C@@H](NC(=O)c2ccccn2)[C@@H]3OC)c(O)c1 — lower, 3.44%
- O=C1[C@H](Cc2ccccc2)NC/C=C\C[C@@H](c2ccc(Cl)cc2)N1Cc1ccccc1 — lower, -43%
- CC(C)C[C@@H](CO)N1CCN(Cc2cccc(C#N)c2)CCC1=O — lower, -27.7%
- COc1ccc(OC)c(CN2CCCC(c3nc(-c4ccncc4)ncc3-c3ccccc3C)C2)c1 (configuration not stated) — lower, -2.68%
- FC(F)(F)C(Cl)Br (configuration not stated) — lower, -29.1%
- COCc1ccc(CN2CCOc3c(O)cc(-c4cc(C)c5ccc(F)cc5n4)cc3C2)o1 — lower, 8.6%
- O=C(c1cc(C(F)(F)F)cc(C(F)(F)F)c1)N1CCC2(CCCN(Cc3ccccc3)C2)CC1 — lower, -6.26%
- Cc1cc(C)n2nc(C(=O)NCC3Cc4cccc(-c5ccc(S(C)(=O)=O)cc5)c4O3)cc2n1 (configuration not stated) — lower, 2.37%
- Cc1cc(=O)oc2c(O)c(O)ccc12 — lower, -5.12%
- O=c1oc2c(O)c(O)cc3c(=O)oc4c(O)c(O)cc1c4c23 — lower, 0.203%
- COc1c(O)cc2c(=O)oc3c(OC)c(O)cc4c(=O)oc1c2c34 — lower, -13.8%
- CN(C)c1ccc(/C=C/c2ccc3cc(N(C)C)ccc3n2)cc1 — lower, 0.661%
- COc1ccccc1-c1nccc(NCc2ccccc2)n1 — lower, -0.806%
- COc1ccccc1-c1nccc(NCc2cccc(C)c2)n1 — lower, -13.6%
- OC1CCN(Cc2ccc3c(c2)CN(Cc2ccc(Oc4ncccn4)cc2)CCO3)CC1 — lower, -1.28%
- CC(=O)OCC1=C(C(=O)O)N2C(=O)C(NC(=O)CSc3ccncc3)[C@@H]2SC1 (some centres not stated) — lower, -16.2%
- O=C(NCc1nnc2n1CCN(C(=O)c1cccc(Cl)c1)CC2)C1CC1 — lower, -2.97%
- CC(=O)OCC(=O)[C@@]1(O)CCC2C3CC(C)C4=CC(=O)C=CC4(C)C3C(O)CC21C (some centres not stated) — lower, -21.4%
- Cc1cnc(SCCN2CCOCC2)nc1C1CCCN(C(=O)c2cccc3c(C)c(C)[nH]c23)C1 (configuration not stated) — lower, -5.56%
- CC(=O)NCC(=O)NCC1Cc2cc(C)cc(-c3ccccn3)c2O1 (configuration not stated) — lower, 0.493%
- CN(CCO)C(=O)c1cn(C2CCCN(Cc3ccc(C(F)(F)F)cc3)C2)nn1 (configuration not stated) — lower, -15.8%
- COC(=O)C1[C@H]2SC(C)(C)C(C(=O)OC)N2C(=O)N1Cc1ccccc1 (some centres not stated) — lower, -17.5%
- COCCn1c(=O)c(-c2ccc(F)cc2)nc2cnc(Nc3cccc(OC)c3)nc21 — lower, 6.42%
- C[C@@H](N)CCCP(=O)(O)O — lower, -1.34%
- CC(C)CN1CCC2(CC1)CCN(C(=O)c1ccco1)CC2 — lower, -7.83%
- CC(N)(COP(=O)(O)O)C(=O)O (configuration not stated) — lower, 4.78%
- CC(C)C[C@@H](CSc1ccccc1)N1CCN(C)CCC1=O — lower, -9.44%
- Cc1noc(C)c1-c1nccc(NC2CC2)n1 — lower, -2.86%
- CC(C)CCCC(C)C1CCC2C3C(=O)C=C4CC(O)CC[C@@]4(C)C3CC[C@@]12C (some centres not stated) — lower, -16%
- COC(=O)c1ccccc1C(=O)NCC1Cc2cc(-c3nc(C)cnc3C)ccc2O1 (configuration not stated) — lower, -20.8%
- CCCCCCCCCC[n+]1ccc(/C=C/c2c[nH]c3ccccc23)c2ccccc21 — lower, -5.9%
- COCC(=O)N1CCC[C@@]2(CCN(c3ccccn3)C2)C1 — lower, -5.3%
- COc1cccc(Nc2ncc3nc(C)c(=O)n(C[C@H]4CCCO4)c3n2)c1 — lower, -13.4%
- [C-]#[N+]c1cc(-c2ccncc2)c(C)[nH]c1=O — lower, -4.45%
- Cc1cccc(N(C)C(=S)Oc2ccc3c(c2)CCC3)c1 — higher, 13.3%
- OC(c1cccnc1)c1ccc2c(c1)CN(Cc1cn(-c3ccccc3)nc1-c1ccccc1)CCO2 (configuration not stated) — lower, -2.05%
- O.O.O.O.O.O.O.O=S(=O)([O-])[O-].[Co+2] — lower, -48.9%
- CN(C)Cc1ccccc1-c1cncnc1NCc1ccccc1 — lower, -18.5%
- N#Cc1ccccc1-c1ccc2ncnc(NCc3ccccc3)c2c1 — lower, -0.93%
- CC(C)(CNC(=O)c1cnn(-c2nccc(-c3ccccc3F)n2)c1C1CC1)N1CCOCC1 — lower, -17.8%
- C[C@]12CCC(=O)C=C1CCC1C3CC[C@](O)(C(=O)CO)[C@@]3(C)CC3OC312 (some centres not stated) — lower, -18.8%
- O=C1CCNCCN1[C@H](CO)c1ccccc1 — lower, -16.1%
- CN(C)c1ncnc2ccc(-c3cccc(C#N)c3)cc12 — lower, -0.384%
- Cc1cc(N(C)C)cc(C)c1/C=C/c1cc[n+](C)c2ccccc12 — lower, -16.7%
- Cc1cc2c(c(-c3cnccn3)c1)OC(CNC(=O)c1cc(Cl)ccc1F)C2 (configuration not stated) — lower, 5.25%
- COC(=O)C1N[C@@H]([C@@H](NC(=O)COc2ccccc2)C(=O)Nc2ccc(OC)cc2)SC1(C)C (some centres not stated) — lower, -24.1%
- CC(=O)NCCNc1nc(-c2ccccc2CN(C)C)nc2ccccc12 — lower, -19.9%
- COC(=O)CC[C@H](N)C(=O)O — lower, -14%
- CN1CCN(c2ncc3nc(-c4cn(C)c5ccccc45)c(=O)n(Cc4cccs4)c3n2)CC1 — lower, -4.2%
- OC(c1ccc2c(c1)CN(Cc1cccn1-c1ncccn1)CCO2)C1CCCCC1 (configuration not stated) — lower, -21.5%
- COc1ccc2[nH]cc(CCNc3nc(-c4c(C)noc4C)nc4ccccc34)c2c1 — lower, 6.86%
- OCCN(CCO)c1ccc(/C=C/c2ccnc3ccccc23)cc1 — lower, -44.7%
- CN(C)c1ccc(/C=C/c2ccnc3ccccc23)cc1[N+](=O)[O-] — lower, -6.84%
- CCCCCCCCCCCCCCCCCCN(CCCCCCCCCCCCCCCCCC)c1ccc(/C=C/c2ccnc3ccccc23)cc1 — lower, -21.8%
- CN(C)c1ccc(/C=C/c2ccnc3ccccc23)cc1Cl — lower, -5.92%
- Cc1cccc(CNc2nc(-c3ccc4c(c3)OCO4)nc3ccccc23)c1 — lower, 5.64%
- Cc1oc(-c2ccccc2NC(=O)C2CCCO2)nc1CNC(=O)c1[nH]c2c(C)ccc(C)c2c1C (configuration not stated) — lower, 8.6%
- COc1ccc(-n2c(=O)c(-c3cccs3)nc3cnc(Nc4ccccc4)nc32)cc1 — lower, -5.89%
- COc1cccc(Nc2ncc3nc(C)c(=O)n(-c4ccccc4)c3n2)c1 — lower, -17%
- CN(C)CCc1c[nH]c2ccc(CS(=O)(=O)N3CCCC3)cc12 — lower, -8.07%
- CNS(=O)(=O)Cc1ccc2[nH]cc(CCN(C)C)c2c1 — lower, -28%
- CC(C)c1c(O)ccc2c1CCC1[C@@](C)(C=O)CCC[C@@]21C (some centres not stated) — higher, 22.5%
- CC[C@@]1(O)C(=O)OCc2c1cc1n(c2=O)Cc2cc3c([N+](=O)[O-])cccc3nc2-1 — lower, 5.92%
- C[N+]1(Cc2ccccc2)CCC(C(=O)OCC2CCCC2)CC1 (configuration not stated) — lower, -12.2%
- N#Cc1ccc(CN2CC[C@@]3(CCCN(C(=O)c4ccco4)C3)C2)cc1 — lower, -12.3%
- COC(=O)C(O)C1C(C)(C)C(OC(C)=O)C2CC3=C4CC(=O)OC(c5ccoc5)[C@]4(C)CCC3[C@@]1(C)C2=O (some centres not stated) — lower, -10.7%

With `Nc1cc(N)cc(N)c1` the Potency was 50.1 µM (active).
For `CCCCCCC[n+]1ccc(/C=C/c2c(C)[nH]c3ccccc23)cc1`, the Potency was 25.1 µM (active).
For `Nc1ccc2cc3ccc(N)cc3nc2c1`, the Potency was 89.1 µM (active).
`FC(F)OC(Cl)C(F)(F)F` (configuration not stated) was tested, and the Potency was 31.6 µM (active).
`O=c1oc2c(O)c(O)cc3c(=O)oc4c(O)c(O)cc1c4c23` was tested, and the Potency was 126 µM (active).
In the case of `CCOC(=O)Nc1ccc(NCc2ccc(F)cc2)nc1N`, the Potency is reported as 112 µM (active).
With `C/C1=C2N=C(/C=C3N=C(/C(C)=C4\[N-][C@@](C)([C@@H]5N=C1[C@](C)(CCC(=O)NCC(C)OP(=O)(O)O[C@H]1[C@@H](O)[C@@H](n6cnc7cc(C)c(C)cc76)O[C@@H]1CO)[C@H]5CC(N)=O)[C@@](C)(CC(N)=O)[C@@H]4CCC(N)=O)[C@@](C)(CC(N)=O)[C@@H]\3CCC(N)=O)C(C)(C)[C@@H]/2CCC(N)=O.CC(=O)O.[Co]` (some centres not stated) the Potency was 56.2 µM (active).
With `Nc1cc(-c2ccncc2)c[nH]c1=O` the Potency was 100 µM (active).
`CCCN(CCC)c1ccc(/C=C/c2ccnc3ccccc23)cc1` was tested, and the Potency was 100 µM (active).
`Cc1cc(/C=C/c2ccnc3ccccc23)ccc1N(C)C` was tested, and the Potency was 50.1 µM (active).
In the case of `COc1cccc(Nc2ncc3nc(-c4cccs4)c(=O)n(-c4ccccc4)c3n2)c1`, the Potency is reported as 50.1 µM (active).
In the case of `CN(C)CCc1c[nH]c2ccc(C[C@H]3COC(=O)N3)cc12`, the Potency is reported as 126 µM (active).
With `CC[C@@]1(O)C(=O)OCc2c1cc1n(c2=O)Cc2cc3c(CN(C)C)c(O)ccc3nc2-1` the Potency was 89.1 µM (active).

In the case of `Nc1ccc(O)cc1`, the activation is reported as 25.8% and 23.8%.
`COC(=O)C1C(O)CC[C@@H]2CN3CCc4c([nH]c5ccccc45)C3C[C@@H]12` (some centres not stated) was tested, and the activation was -7.23% and -17.2%.
In the case of `CC[C@@]1(O)C(=O)OCc2c1cc1n(c2=O)Cc2cc3cc(O)ccc3nc2-1`, the activation is reported as -2.34% and 12.4%.
